Data reported in PubChem BioAssay (NCI).
This is part of a sample that, as a whole, favours compounds with a hit. Of some 83,000 tested, about 20% had one in any assay.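 Each cell line was grown in a 96-well plate and treated with one concentration of compound for 48 hours. Values below 10 were considered active.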 Calls of active or inactive are those of the source.

How the values were obtained:
Experiment in all cases: NCI-60 one-dose screen, 48 h (100 = growth as untreated, 0 = no growth, -100 = all killed)
Details in all cases: 10 µM
SR leukemia = test system: SR leukemia
RPMI-8226 leukemia = test system: RPMI-8226 leukemia
OVCAR-8 ovarian = test system: OVCAR-8 ovarian
OVCAR-5 ovarian = test system: OVCAR-5 ovarian
OVCAR-4 ovarian = test system: OVCAR-4 ovarian
SK-OV-3 ovarian = test system: SK-OV-3 ovarian
OVCAR-3 ovarian = test system: OVCAR-3 ovarian
NCI/ADR-RES ovarian = test system: NCI/ADR-RES ovarian
T-47D breast = test system: T-47D breast
BT-549 breast = test system: BT-549 breast
MCF7 breast = test system: MCF7 breast
HCT-116 colon = test system: HCT-116 colon
HCC-2998 colon = test system: HCC-2998 colon
KM12 colon = test system: KM12 colon
IGROV1 ovarian = test system: IGROV1 ovarian
HS 578T breast = test system: HS 578T breast
MDA-MB-435 melanoma = test system: MDA-MB-435 melanoma
SW-620 colon = test system: SW-620 colon

Measured: growth

O[C@@H]1CO[C@H]2[C@@H]1OC[C@@H]2O
inactive: SR leukemia 112% | RPMI-8226 leukemia 112% | OVCAR-8 ovarian 102% | OVCAR-5 ovarian 92.6% | OVCAR-4 ovarian 121% | SK-OV-3 ovarian 115% | OVCAR-3 ovarian 120% | NCI/ADR-RES ovarian 104% | T-47D breast 121% | BT-549 breast 112% | MCF7 breast 99.6% | HCT-116 colon 104% | HCC-2998 colon 101% | KM12 colon 105%

COc1cc2c(cc1NC(=O)C(Cl)Cl)-c1ccc(NC(=O)C(Cl)Cl)cc1C2
inactive: SR leukemia 86.4% | OVCAR-5 ovarian 10.2% | SK-OV-3 ovarian 56.3% | IGROV1 ovarian 43.1% | HS 578T breast 13.6% | BT-549 breast 69.3%
active: RPMI-8226 leukemia 1.01% | OVCAR-8 ovarian -22.8% | OVCAR-3 ovarian -44.6% | NCI/ADR-RES ovarian -39.2% | T-47D breast 3.05% | MDA-MB-435 melanoma -57.7% | SW-620 colon -11.6% | MCF7 breast -3.08% | HCT-116 colon -61% | HCC-2998 colon -98.5% | KM12 colon -65.5%

Cc1cc(=O)n2nnc3cc(C(F)(F)F)ccc3n12
inactive: SR leukemia 104% | RPMI-8226 leukemia 107% | OVCAR-8 ovarian 111% | OVCAR-5 ovarian 121% | OVCAR-4 ovarian 116% | OVCAR-3 ovarian 114% | HS 578T breast 117% | NCI/ADR-RES ovarian 110% | T-47D breast 116% | BT-549 breast 127% | MDA-MB-435 melanoma 99.4% | SW-620 colon 118% | MCF7 breast 120% | HCT-116 colon 103% | HCC-2998 colon 104% | KM12 colon 105%

CN1CCN(CCCn2c(=O)c3sc4ncccc4c3n3nnc(-c4ccccc4)c23)CC1
active: SR leukemia -38% | RPMI-8226 leukemia -2.66% | OVCAR-4 ovarian -29% | OVCAR-3 ovarian -47.4% | HS 578T breast -12.2% | T-47D breast -75.4% | MDA-MB-435 melanoma -75.8% | SW-620 colon -65.5% | MCF7 breast 5.32% | HCT-116 colon -59.2% | HCC-2998 colon -5.79%
inactive: OVCAR-8 ovarian 16.9% | OVCAR-5 ovarian 59.3% | NCI/ADR-RES ovarian 33.1% | BT-549 breast 50.1% | KM12 colon 16.4%

COc1ccc(Cl)cc1Nc1nc(C(F)(F)F)ccc1C(=O)N/N=C/c1ccc(Cl)cc1
active: SR leukemia -0.906% | OVCAR-3 ovarian -34.7% | HS 578T breast 3.13%
inactive: RPMI-8226 leukemia 20.4% | OVCAR-8 ovarian 46.8% | OVCAR-5 ovarian 57.2% | SK-OV-3 ovarian 44.5% | IGROV1 ovarian 45.2% | NCI/ADR-RES ovarian 41% | T-47D breast 37.6% | BT-549 breast 36.9% | MDA-MB-435 melanoma 59.2% | SW-620 colon 30.9% | MCF7 breast 23.6% | HCT-116 colon 21.4% | HCC-2998 colon 59.4%

Cc1ccccc1N1C(=O)c2cc(S(N)(=O)=O)c(Cl)cc2NC1C (stereo not given)
inactive: SR leukemia 87.1% | RPMI-8226 leukemia 106% | OVCAR-8 ovarian 108% | OVCAR-5 ovarian 108% | SK-OV-3 ovarian 128% | IGROV1 ovarian 111% | OVCAR-3 ovarian 109% | HS 578T breast 111% | NCI/ADR-RES ovarian 103% | T-47D breast 104% | BT-549 breast 96.6% | MDA-MB-435 melanoma 112% | SW-620 colon 108% | MCF7 breast 94.2% | HCT-116 colon 102% | HCC-2998 colon 107%

O=C(CCC(C(=O)c1ccccc1)c1ccccc1)c1ccccc1 (stereo not given)
inactive: SR leukemia 25.5% | RPMI-8226 leukemia 64.9% | OVCAR-8 ovarian 95.3% | OVCAR-5 ovarian 88% | SK-OV-3 ovarian 74.3% | IGROV1 ovarian 79.3% | OVCAR-3 ovarian 72.3% | HS 578T breast 80.1% | NCI/ADR-RES ovarian 38.3% | T-47D breast 66.6% | BT-549 breast 54.5% | SW-620 colon 41.9% | MCF7 breast 72% | HCT-116 colon 50.3% | HCC-2998 colon 76.6% | KM12 colon 34.5%
active: MDA-MB-435 melanoma 4.52%

CCOC(=O)C1C(C(=O)OCC)C2C(=O)C3C(C(=O)OCC)C(C(=O)OCC)C3C(=O)C12 (stereo not given)
inactive: SR leukemia 117% | RPMI-8226 leukemia 101% | OVCAR-8 ovarian 104% | OVCAR-5 ovarian 108% | SK-OV-3 ovarian 109% | IGROV1 ovarian 118% | OVCAR-3 ovarian 114% | HS 578T breast 108% | NCI/ADR-RES ovarian 56% | T-47D breast 100% | BT-549 breast 109% | MDA-MB-435 melanoma 105% | SW-620 colon 111% | MCF7 breast 99.8% | HCT-116 colon 104% | HCC-2998 colon 107% | KM12 colon 109%

CC[C@@H]1NC(=O)[C@H]([C@H](O)[C@H](C)C/C=C/c2ccc(CN3C(=O)CCCC3=O)cc2)N(C)C(=O)[C@H](C(C)C)N(C)C(=O)[C@H](CC(C)C)N(C)C(=O)[C@H](CC(C)C)N(C)C(=O)[C@@H](C)NC(=O)[C@H](C)NC(=O)[C@H](CC(C)C)N(C)C(=O)[C@H](C(C)C)NC(=O)[C@H](CC(C)C)N(C)C(=O)CN(C)C1=O
inactive: OVCAR-8 ovarian 68.4% | OVCAR-5 ovarian 83.8% | OVCAR-4 ovarian 53.9% | SK-OV-3 ovarian 74.9% | OVCAR-3 ovarian 54.4% | HS 578T breast 73.9% | T-47D breast 25.3% | MDA-MB-435 melanoma 10.8% | SW-620 colon 56% | MCF7 breast 25.3% | HCT-116 colon 16% | HCC-2998 colon 69.6% | KM12 colon 45.9%
active: SR leukemia -2.59% | RPMI-8226 leukemia 9.26% | BT-549 breast 8.44%
